# Experimental data taken from PubChem BioAssay AID686979 (National Center for Advancing Translational Sciences (NCATS), 2013).
# The whole screen tested about 420,000 compounds, of which about 50,000 (12%) were called active. Roughly 26% stayed inconclusive and do not appear here. Many of the other results were omitted from the sample, so actives are more common in it than they were. Unmarked numbers belong to inactive results. Calls come from the whole dose curve; as a rule, active = well fitted inhibition curve with a large enough effect; inconclusive = small, poorly fitted or top-dose-only effect; inactive = flat fitted curve, though single readings scatter. Where a SMILES comes first, the peptide text is derived from it. [ ]: non-standard residue; d: D form. The star is where a group is joined. ξ: configuration not given here. Cbz = O=C(OCc1ccccc1)*; ξL = CC(C)CC(N)C(=O)O; ξP = O=C(O)C1CCCN1
# Experiment: qHTS for Inhibitors of human tyrosyl-DNA phosphodiesterase 1 (TDP1): qHTS in cells in presence of CPT; note: nearly all actives have a fitted effect of over 55% in size
# Details: chicken DT40 Tdp1-/-;hTDP1 cells + 20 nM CPT, ATP luminescence, 48 h; series mostly up to 46.2 µM; activity change, negative = growth inhibition: at the top concentration
# In short: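 Chicken DT40 Tdp1-/- cells stably complemented with human TDP1 were seeded at 400 cells/well in medium containing 20 nM camptothecin, exposed to pin-transferred compounds, and grown at 37 °C for at least 48 hr. Viability was read as ATP luminescence.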
# % is set by controls: 0 for no effect and ±100 for the full control effect; potency is the fitted concentration of half-maximal effect.
SMILES,"activity change, negative = growth inhibition",Potency
CCCn1c(N)c(C(=O)CSc2nnc(Cc3cccs3)n2C2CC2)c(=O)[nH]c1=O,4.23%,
COc1ccc(NC(=O)CCC(=O)Nc2nnc(C3CCCCC3)s2)cc1,-3.36%,
NC(=S)NN=Cc1ccc(OC(=O)COc2cc(Cl)c(Cl)cc2Cl)cn1,,6.51 µM (active)
CC(=O)c1c(C)c[nH]c1C,,23.1 µM (active)
N#Cc1cc([N+](=O)[O-])ccc1NC(=O)COC(=O)c1cnccn1,-21.5%,
Cc1cccc(C(=O)NCC(=O)OCC(=O)N(C)CC(=O)Nc2ccccc2Cl)c1,-4.27%,
CCOc1ccc(CCNC(=O)Cn2nc(CC)n3c(cc4sc(CC)cc43)c2=O)cc1OCC,,16.4 µM (active)
COc1ccccc1CNC(=O)CCn1c(=O)c2ccccc2n(CC(=O)Nc2ccc(Br)cc2F)c1=O,,23.1 µM (active)
COc1ccccc1N(CC(=O)Nc1ccccc1C(=O)N1CCCC1)S(C)(=O)=O,8.7%,
CCCOc1cccc(C(=O)NCCCNC(=O)c2cccnc2)c1,-1.65%,
O=C(NC1(C(F)(F)F)NC(=O)N(Cc2cccnc2)C1=O)c1ccccc1Cl (configuration not stated),-1.49%,
O=C(NCCCCCCCCCNC(=O)C(F)(F)F)C(F)(F)F,-14.6%,
CC12CCC(C(=O)N(NC(=O)c3ccccc3O)C1=O)C2(C)C (configuration not stated),,20.6 µM (active)
CC(Oc1ccc(Cl)cc1)c1ccnn1S(C)(=O)=O (configuration not stated),-16.9%,
CCCSc1nsc(N)n1,-14.7%,
CCc1ccccc1NC(=O)CSc1nnc(CCNC(=O)OC(C)(C)C)o1,4.67%,
O=C(Cc1ccccc1)Nc1cccc(NC(=O)c2ccccc2)c1,-4.48%,
CCOC(=O)C1=CCC(c2ccc(F)cc2)N(S(=O)(=O)c2ccc(C)cc2)C1 (configuration not stated),,16.4 µM (active)
CCN(CC(=O)Nc1c(F)cccc1F)C(=O)c1cnc(C)cn1,1.54%,
COc1cc2c(cc1NC(=O)COC(=O)/C=C/c1ccccc1)oc1ccccc12,,20.6 µM (active)
CN1CCNC(=O)C1CC(=O)NCCC1=CCCCC1 (configuration not stated),-0.969%,
CC(C)(C)NC(=O)NC(=O)COC(=O)C1c2ccccc2Oc2ccccc21,-0.439%,
Cc1cccc(N2CCN(C(c3ccccc3)c3nnnn3CC3CCCO3)CC2)c1C (configuration not stated),,20.6 µM (active)
C=CCNc1scc(-c2ccccc2)[n+]1CC=C,-12.3%,
C=CCn1c(SCC(=O)c2c(N)n(C)c(=O)n(C)c2=O)nc2sc(CC)cc2c1=O,-8.2%,
O=C(OCc1cn([C@@H]2C[C@H](c3ccc(Cl)cc3)N(Cc3cccs3)C[C@H]2O)nn1)c1ccccc1,-3.26%,

SMILES,"activity change, negative = growth inhibition",Potency
CSc1ncccc1C(=O)Nc1ccc2c(c1)OCO2,-7.18%,
CC(C)(C)NC(=O)C(=O)NN=C1CCCCCCC1,8.31%,
CC(C)c1nnc(NC(=O)C2CC(=O)N(CCc3ccc(F)cc3)C2)s1 (configuration not stated),7.52%,
CCCOc1ccc(C2NC(=O)NC(c3ccccc3)=C2C(C)=O)cc1OCC (configuration not stated),,23.1 µM (active)
CC1CCC(NC(=O)C2c3ccccc3C(=O)N2Cc2ccc3c(c2)OCO3)CC1 (configuration not stated),6.63%,
O=C(OCC(=O)N1CCc2ccccc21)C1CCCN1S(=O)(=O)c1ccc(Cl)cc1 (configuration not stated),-18.7%,
CCN1CCC2(CC1)N=C(c1ccc(F)cc1)C(=S)N2C(=O)c1ccc(C)cc1,,8.2 µM (active)
COc1ccc(CNC(=O)CCN2C(=O)c3ccccc3C2=O)cc1,-3.64%,
CCCCN(CC)C(=O)c1c[nH]c2ccc(S(=O)(=O)Nc3cccc(OC)c3)cc2c1=O,-16%,
C/C(=N/NC(=S)Nc1ccccc1)c1ccc2c(c1)OCO2,,0.82 µM (active)
CCOC(=O)/C=c1\s/c(=C\c2ccc(C#N)cc2)c(=O)n1CC(=O)Nc1cccc(C)c1C,,1.3 µM (active)
CSc1ccc(/C=N/NC(=O)c2cccc(Cl)c2)cc1,2.7%,
CC1CCN(c2ccc3c(c2)S(=O)(=O)c2cc(C(=O)O)ccc2C3=O)CC1,6.79%,
COC(=O)CNC(=O)c1cc(-c2ccncc2)nc2ccccc12,16.5%,
CCCc1cc(=O)[nH]c(SCC(=O)Nc2sc3c(c2C#N)CCCC3)n1,-9.05%,
Cc1onc(C(=O)Nc2ccc3c(c2)OCO3)c1[N+](=O)[O-],-30.1%,
Cc1nn(CC(=O)N/N=C/c2ccc(F)cc2)c(C)c1[N+](=O)[O-],8.62%,
COc1ccc(NC(=O)N2CCCC(c3nc(-c4ccc(F)cc4)no3)C2)cc1 (configuration not stated),-12.4%,
Cc1ccc(C(=O)Nc2cccc(-c3nc(CNC(=O)c4ccccc4-n4cccn4)c(C)o3)c2)s1,-16.4% [at 9.04 µM],
COc1ccc(OC)c(C(=O)c2ccc(C(=O)O)cc2)c1,-7.43%,
COc1cc(NC(=O)c2cccs2)ccc1NC(=O)c1ccccc1Cl,-14.7%,
CCCn1c(C(O)c2cc(OC)ccc2OC)nc2ccccc21 (configuration not stated),-8.68%,
O=C(CN1CCN(c2ccccc2O)CC1)NC(=O)NCc1ccccc1,-16.9%,
COc1cccc(NC(=O)N2CCN(C(=O)c3nsc4ccccc34)CC2)c1,5.7%,
COC(C/C=C/C(=O)[C@@H](C)OCc1ccccc1)OC,,18.4 µM (active)
Nc1ncc(-c2cc3ccccc3oc2=O)s1,-16.5%,

SMILES,"activity change, negative = growth inhibition",Potency
CCOC(=O)[C@]12CCC=C1N(Cc1ccccc1)C(=O)[C@H](CC(=O)N1CCCC1)C2,-15.5%,
CCOc1cc(C2C(C(=O)c3ccco3)=C(O)C(=O)N2Cc2ccccc2)ccc1O (configuration not stated),4.89%,
CCC(C)NC(=O)C1c2ccccc2Oc2ccccc21 (configuration not stated),-14.2%,
Cc1ccc2[nH]c3c(=O)n(CC(=O)NC(C)C)ncc3c2c1,-21.8%,
CCOc1ccc2c(=O)c(-c3ccc4c(c3)OCCCO4)c(C)oc2c1,,18.4 µM (active)
COc1ccc2c(c1)c1nc3n(c(=O)c1n2CC(=O)Nc1ccccc1)CCS3,0.0881%,
COc1cc(NC(=O)CSc2nnc3ccc(-c4ccncc4)nn23)cc(OC)c1,-4.16%,
CNc1cc(-c2c(C)noc2C)ncn1,,13 µM (active)
COc1ccc(/C(C)=N/NC(=O)c2ccc3nc[nH]c3c2)cc1,-3.72%,
CCCCN(CC)C(=O)c1ccc2c(c1)OCO2,-16.7%,
O=C(CCC(=O)c1cccs1)Nc1nc2ccccc2s1,-6.62%,
CC(=O)N1CCc2cc(Br)cc(S(=O)(=O)CCC(=O)NCCc3ccc(Cl)cc3)c21,-6.18%,
COc1ccc(OC)c(Cc2cnc3nc(N)nc(N)c3c2C)c1,,0.259 µM (active)
COc1ccc(CCNS(=O)(=O)c2cccc([N+](=O)[O-])c2)cc1,2.66%,
COc1ccc(N2CCN(CCCNC(=O)C3CCN(S(=O)(=O)N4CCOCC4)CC3)CC2)cc1,-5.76%,
CCn1c(CSc2nc(C)cc(C)n2)nnc1SCC(N)=O,16%,
Cc1cccc(C)c1NC(=O)CNC(=O)c1ccc(N2CCOCC2)c([N+](=O)[O-])c1,-8.91%,
Cc1ccc(S(=O)(=O)N2CCCC2C(=O)NCc2ccco2)cc1 (configuration not stated),-23.3%,
COc1cccc(C(=O)Nc2ccc(N3CCCC3)cc2)c1,,9.2 µM (active)
CCCc1nc2ccccc2c(C(=O)OCc2nnc(-c3cc(OC)c(OC)c(OC)c3)o2)c1CC,,16.4 µM (active)
CCOc1cc(C(=S)N2CCOCC2)ccc1OS(=O)(=O)c1ccc(Br)cc1,0.241%,
O=S1(=O)C=C(SCCN2CCCC2)c2ccccc21,4.47%,
COc1ccc(OC)c2[nH]c(=O)c(CCNC(=O)C(C)(C)C)cc12,4.38%,
COc1cccc(Cn2cnc3c([N+](=O)[O-])c(C)c(C)cc32)c1,-13%,
CCOC(=O)c1c(C)c(C(=O)NCCc2ccc(S(N)(=O)=O)cc2)c(C)n1CC,-8.97%,
COC(=O)c1ccc(Cn2c(SCC(=O)N(C)c3ccccc3)nc3ccccc32)cc1,,20.6 µM (active)

SMILES,"activity change, negative = growth inhibition",Potency
COc1ccc(C(=O)NCC(=O)N/N=C/c2ccc([N+](=O)[O-])s2)cc1OC,,20.6 µM (active)
CCOC(=O)N1CCN(S(=O)(=O)c2ccc(-n3cnnn3)cc2)CC1,-11.6%,
Nc1nnc(SCn2nnc3ccccc3c2=O)s1,3.45%,
CC(=O)Nc1c2c(nn1-c1cccc(C)c1)CSC2,-12.1%,
CCC(CC)C(=O)N1CC(=O)Nc2ccc(Br)cc2C1c1ccccc1 (configuration not stated),,23.1 µM (active)
Cc1c(S(=O)(=O)NCc2ccccc2)c(=O)n(C)c(=O)n1C,15.1%,
O=P(O)(O)C(O)c1ccc2ccccc2c1 (configuration not stated),0.0947%,
Cc1cc(Nc2ccc(C)c(C)c2)n2ncnc2n1,-9.95%,
COc1cc2nc(Cl)nc(NC3CC3)c2cc1OC,,14.1 µM (active)
CCOc1cccc(-c2nnc(SCC(=O)NC3CC3)n2C)c1,-19.7%,
Cc1cc(O)c(C(c2ccccc2)N2CCN(c3ccccc3F)CC2)c(=O)n1Cc1ccco1 (configuration not stated),-9.48%,
CC(C)CC(NC(=O)C1CCCN1C(=O)[C@@H](C)NC(=O)OCc1ccccc1)C(=O)NCC(N)=O (some centres not stated) (Cbz-[dA][ξP][ξL]G-NH2),11.9%,
COc1cc(SC#N)ccc1N=Cc1c(C)[nH]n(-c2ccc(C)cc2)c1=O,,2.59 µM (active)
COc1cc(OC)c(C(=S)N2CCCC2)cc1OC,-22%,
COc1ccc(-n2c(Cc3cccn3C)nnc2SCC(=O)Nc2cc(C)cc(C)c2)cc1,2.23%,
c1ccc(-n2nnnc2-c2cccnc2)cc1,-7.87%,
Cc1cccc(NC(=O)C2CCN(S(=O)(=O)c3cccc4cccnc34)CC2)c1,-14.6%,
O=C1c2cccc3cccc(c23)C(=O)N1c1cccc(O)c1,-18.4%,
COC(=O)C(C)N=Cc1ccccc1 (configuration not stated),-12.3%,
CCOC(=O)CN1CCC(c2ccccc2)CC1,-1.52%,
COc1ccc(C2/C(=C(/O)c3ccc4c(c3)CC(C)O4)C(=O)C(=O)N2Cc2ccncc2)cc1 (configuration not stated),29.7%,
CCOc1ccc(CCNC(=O)Nc2ccccc2)cc1OCC,-29.2%,
CC(=O)NC(CC(=O)Nc1ccc(S(=O)(=O)N2CCOCC2)cc1)c1ccccc1 (configuration not stated),0.997%,
Cc1noc(C)c1C(=O)N1CCC1(C)C(=O)NS(=O)(=O)c1ccc(C#N)cc1 (configuration not stated),10.7%,
